According to PubChem BioAssay (EPA / NIEHS):
Active and inactive are the calls of the source. Rule for the calls: active = hit-call score of the fitted dose curve at least 0.9, where 1 is the maximum; inactive = score below 0.9.

Read-out: Plasminogen activator inhibitor-1 (PAI1), SERPINE1 (gene 5054)
Assay: BSK_BE3C_PAI1: BioMAP Diversity Plus: BE3C Assay for Plasminogen activator inhibitor-1 (PAI1) Biomarker Activity (AID 2283037)
Conditions: primary human bronchial epithelial cells; actives raise or lower the signal
How it was run: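 ELISA read-out of PAI-1 from human bronchial epithelial primary cells, 24 h post-dosing; bidirectional curve fit vs DMSO baseline, gain or loss of signal scored.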

| SMILES | outcome | AC50 |
| --- | --- | --- |
| CCS(=O)(=O)c1cccnc1S(=O)(=O)NC(=O)Nc1nc(OC)cc(OC)n1 | inactive | – |
| CCOC1Oc2ccc(OS(C)(=O)=O)cc2C1(C)C (stereo not drawn) | inactive | – |
| [2H]C1([2H])[n+]2ccccc2-c2cccc[n+]2C1([2H])[2H] | inactive | – |
| O=C(O)CCCOc1ccc(Cl)cc1Cl | inactive | – |
| CC(C)N(C(=O)COc1nnc(C(F)(F)F)s1)c1ccc(F)cc1 | inactive | – |
| O=C(NC(=O)c1c(F)cccc1F)Nc1ccc(OC(F)(F)C(F)OC(F)(F)F)c(Cl)c1 (stereo not drawn) | inactive | – |
| N#Cc1c(Cl)c(Cl)c(Cl)c(C#N)c1Cl | – | 2.5 µM (active) |
| COC(=O)c1ccccc1S(=O)(=O)NC(=O)N(C)c1nc(C)nc(OC)n1 | inactive | – |
| CNC(=O)Oc1cccc(N=CN(C)C)c1 | inactive | – |
| CCN(CC)C(=O)SCc1ccc(Cl)cc1 | inactive | – |
| Clc1ccccc1-c1nnc(-c2ccccc2Cl)nn1 | inactive | – |
| COC(=O)c1ccccc1CS(=O)(=O)NC(=O)Nc1nc(OC)cc(OC)n1 | inactive | – |
| Cc1cc(C)nc(NC(=O)NS(=O)(=O)c2ccccc2C(=O)OC2COC2)n1 | inactive | – |
| CC1(c2ccc(Oc3ccccc3)cc2)OC(=O)N(Nc2ccccc2)C1=O (stereo not drawn) | inactive | – |
| CCOc1nc(NC)nc(NC(=O)NS(=O)(=O)c2ccccc2C(=O)OC)n1 | inactive | – |
| CCc1ccc(C(=O)NN(C(=O)c2cc(C)cc(C)c2)C(C)(C)C)cc1 | inactive | – |
| O=[N+]([O-])c1c(Cl)c(Cl)c(Cl)c(Cl)c1Cl | inactive | – |
| CCC(C)(C)C(=O)OC1=C(c2ccc(Cl)cc2Cl)C(=O)OC12CCCCC2 | – | 20 µM (active) |
| COc1nn(CSP(=S)(OC)OC)c(=O)s1 | inactive | – |
| C#CCN1C(=O)COc2cc(F)c(N3C(=O)C4=C(CCCC4)C3=O)cc21 | inactive | – |
| CC(C)(C)C(O)/C(=C\c1ccc(Cl)cc1Cl)n1cncn1 (stereo not drawn) | – | 27.6 µM (active) |
| COP(=O)(OC)OC=C(Cl)Cl | – | 20 µM (active) |
| ClC1C(Cl)C(Cl)C(Cl)C(Cl)C1Cl (stereo not drawn) | inactive | – |
| CC1(C)C(C=C(Cl)Cl)C1C(=O)OC(C#N)c1ccc(F)c(Oc2ccccc2)c1 (stereo not drawn) | inactive | – |
| COP(=S)(OC)Oc1ccc([N+](=O)[O-])cc1 | inactive | – |
| CC[C@H](C)[C@H]1O[C@]2(C=C[C@@H]1C)C[C@@H]1C[C@@H](C/C=C(\C)[C@@H](O[C@H]3C[C@H](OC)[C@@H](O[C@H]4C[C@H](OC)[C@@H](O)[C@H](C)O4)[C@H](C)O3)[C@@H](C)/C=C/C=C3\CO[C@@H]4[C@H](O)C(C)=C[C@@H](C(=O)O1)[C@]34O)O2 (tested in a mixture with another compound) | – | 5.51 µM (active) |

Read-out: urokinase plasminogen activator (uPA), PLAU (gene 5328)
Assay: BSK_BE3C_uPA: BioMAP Diversity Plus: BE3C Assay for urokinase plasminogen activator (uPA) Biomarker Activity (AID 2283038);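 for outcome: uPA protein level quantified by ELISA in cell cultures; uPA read one day after compound addition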
Conditions: primary human bronchial epithelial cells; actives raise or lower the signal
How it was run: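 Primary human bronchial epithelial cells, uPA measured by ELISA 24 h after dosing. Bidirectional change relative to DMSO; cytotoxicity checked in parallel cultures by sulforhodamine B total-protein staining.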

| SMILES | outcome | AC50 |
| --- | --- | --- |
| CCS(=O)(=O)c1cccnc1S(=O)(=O)NC(=O)Nc1nc(OC)cc(OC)n1 | inactive | – |
| CCOC1Oc2ccc(OS(C)(=O)=O)cc2C1(C)C (stereo not drawn) | – | 26.5 µM (active) |
| [2H]C1([2H])[n+]2ccccc2-c2cccc[n+]2C1([2H])[2H] | inactive | – |
| O=C(O)CCCOc1ccc(Cl)cc1Cl | inactive | – |
| CC(C)N(C(=O)COc1nnc(C(F)(F)F)s1)c1ccc(F)cc1 | inactive | – |
| O=C(NC(=O)c1c(F)cccc1F)Nc1ccc(OC(F)(F)C(F)OC(F)(F)F)c(Cl)c1 (stereo not drawn) | inactive | – |
| N#Cc1c(Cl)c(Cl)c(Cl)c(C#N)c1Cl | – | 1.69 µM (active) |
| COC(=O)c1ccccc1S(=O)(=O)NC(=O)N(C)c1nc(C)nc(OC)n1 | inactive | – |
| CNC(=O)Oc1cccc(N=CN(C)C)c1 | inactive | – |
| CCN(CC)C(=O)SCc1ccc(Cl)cc1 | inactive | – |
| Clc1ccccc1-c1nnc(-c2ccccc2Cl)nn1 | inactive | – |
| COC(=O)c1ccccc1CS(=O)(=O)NC(=O)Nc1nc(OC)cc(OC)n1 | inactive | – |
| Cc1cc(C)nc(NC(=O)NS(=O)(=O)c2ccccc2C(=O)OC2COC2)n1 | inactive | – |
| CC1(c2ccc(Oc3ccccc3)cc2)OC(=O)N(Nc2ccccc2)C1=O (stereo not drawn) | inactive | – |
| CCOc1nc(NC)nc(NC(=O)NS(=O)(=O)c2ccccc2C(=O)OC)n1 | inactive | – |
| CCc1ccc(C(=O)NN(C(=O)c2cc(C)cc(C)c2)C(C)(C)C)cc1 | inactive | – |
| O=[N+]([O-])c1c(Cl)c(Cl)c(Cl)c(Cl)c1Cl | inactive | – |
| CCC(C)(C)C(=O)OC1=C(c2ccc(Cl)cc2Cl)C(=O)OC12CCCCC2 | – | 31.1 µM (active) |
| CCC(C)(NC(=O)c1cc(Cl)c(C)c(Cl)c1)C(=O)CCl (stereo not drawn) | – | 29.7 µM (active) |
| COc1nn(CSP(=S)(OC)OC)c(=O)s1 | inactive | – |
| C#CCN1C(=O)COc2cc(F)c(N3C(=O)C4=C(CCCC4)C3=O)cc21 | inactive | – |
| CC(C)(C)C(O)/C(=C\c1ccc(Cl)cc1Cl)n1cncn1 (stereo not drawn) | – | 30.3 µM (active) |
| COP(=O)(OC)OC=C(Cl)Cl | inactive | – |
| ClC1C(Cl)C(Cl)C(Cl)C(Cl)C1Cl (stereo not drawn) | inactive | – |
| CC1(C)C(C=C(Cl)Cl)C1C(=O)OC(C#N)c1ccc(F)c(Oc2ccccc2)c1 (stereo not drawn) | inactive | – |
| COP(=S)(OC)Oc1ccc([N+](=O)[O-])cc1 | inactive | – |
| CC[C@H](C)[C@H]1O[C@]2(C=C[C@@H]1C)C[C@@H]1C[C@@H](C/C=C(\C)[C@@H](O[C@H]3C[C@H](OC)[C@@H](O[C@H]4C[C@H](OC)[C@@H](O)[C@H](C)O4)[C@H](C)O3)[C@@H](C)/C=C/C=C3\CO[C@@H]4[C@H](O)C(C)=C[C@@H](C(=O)O1)[C@]34O)O2 (tested in a mixture with another compound) | – | 5.41 µM (active) |
